Each structure is given as a SMILES string. The whole screen tested about 310,000 compounds, of which about 3,400 (1.1%) were called active.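 How the source made its calls: active means fluorescence ratio B-score at most minus 3 library SDs, with starting brightness B-score within 2 library SDs (cut at about -5.5 in these data); inactive means the rest, inconclusive results apart.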 The list comes from a sample in which actives are over-represented; it also holds similar structures and randomly drawn compounds. Square brackets hold non-standard residues; d marks the D form. Peptide text beside a SMILES is read from it. * marks the point of attachment. ξ: configuration not given here. Cbz = O=C(OCc1ccccc1)*; ξL = CC(C)CC(N)C(=O)O; Bz = O=C(c1ccccc1)*; ξP = O=C(O)C1CCCN1

The source of these data is PubChem BioAssay AID2156 (Johns Hopkins Ion Channel Center, 2009).

The target of this test is Potassium voltage-gated channel subfamily KQT member 2 (Rattus norvegicus) (UniProt O88943). Kind of test: KCNQ2 channel blockers in CHO-K1 cells – cell-based, FluxOR thallium flux, B-score, primary screen (AID 2156). The note with it: 20 min, at 10 µM; active compounds read low.
Chain of Potassium voltage-gated channel subfamily KQT member 2 (Rattus norvegicus) (O88943 whole entry, looked up): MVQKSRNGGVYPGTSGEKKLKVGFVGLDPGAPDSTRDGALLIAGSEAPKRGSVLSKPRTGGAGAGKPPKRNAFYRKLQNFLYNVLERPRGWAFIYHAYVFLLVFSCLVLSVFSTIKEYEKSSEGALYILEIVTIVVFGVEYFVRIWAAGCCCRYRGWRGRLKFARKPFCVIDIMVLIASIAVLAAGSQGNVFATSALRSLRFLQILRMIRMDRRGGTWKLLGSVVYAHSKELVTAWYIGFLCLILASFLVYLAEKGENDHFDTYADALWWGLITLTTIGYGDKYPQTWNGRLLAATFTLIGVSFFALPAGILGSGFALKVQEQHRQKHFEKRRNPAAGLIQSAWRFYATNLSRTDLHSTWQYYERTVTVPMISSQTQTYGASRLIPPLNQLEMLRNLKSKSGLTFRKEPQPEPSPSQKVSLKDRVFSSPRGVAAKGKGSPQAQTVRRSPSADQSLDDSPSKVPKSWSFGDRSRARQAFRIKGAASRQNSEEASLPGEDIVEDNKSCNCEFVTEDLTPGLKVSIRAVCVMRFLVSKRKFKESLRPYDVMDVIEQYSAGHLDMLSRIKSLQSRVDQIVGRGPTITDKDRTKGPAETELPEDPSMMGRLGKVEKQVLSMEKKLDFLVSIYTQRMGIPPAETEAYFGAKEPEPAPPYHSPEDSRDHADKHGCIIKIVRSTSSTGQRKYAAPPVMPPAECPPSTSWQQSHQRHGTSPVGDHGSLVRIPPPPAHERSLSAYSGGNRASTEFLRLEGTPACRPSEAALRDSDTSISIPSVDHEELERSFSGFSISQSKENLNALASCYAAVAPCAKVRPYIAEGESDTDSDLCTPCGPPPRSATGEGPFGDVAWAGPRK
With `O=C(CSC1=NS(=O)(=O)c2cc(F)ccc2N1)Nc1ccccc1F`, the B-score entry was “inactive”.
`O=C(Nc1ccccc1)N1CCN(C(=O)Nc2ccccc2)CC1`: the B-score result is “inactive”.
To `CC(C)c1ccccc1OCC(O)CN(CC(O)COc1cccc2ccccc12)C(C)C` (stereo not drawn) belongs -6.3 (active).
To `Cc1ccc(N2C(=O)CC(Nc3cccc4ccccc34)C2=O)cc1` (stereo not drawn) belongs -1.06 (inactive).
The value for `Cc1ccc(S(=O)(=O)NNC(=S)NC(C)(C)C)cc1` was -0.78 (inactive); that for `CCCCCCCNC(=O)C1(CC2CC(c3cccc(Br)c3)=NO2)CCN(C(=O)c2cc(OCC)c(OCC)c(OCC)c2)CC1` (stereo not drawn) was -2.53 (inactive).
Take `CCc1noc(C)c1C(=O)Oc1ccc(N(C)S(=O)(=O)c2ccc(C)c(C)c2)cc1`: the B-score is -6.86 (active).
To `CCOC(=O)c1c(NC(=O)CN2C(=O)NC3(CCC(C)CC3)C2=O)sc(C)c1CC` (stereo not drawn) belongs “inactive”; to `Cc1ccc(C(=O)c2c(NC(=O)c3ccncc3)sc3c2CCCC3)cc1`, -3.32 (inactive).
To `COc1ccc2c(c1)C(=O)Nc1cc(Cl)ccc1N2` belongs “inactive”.
To `CC(C)(C)Oc1ncc(Br)c(OC(C)(C)C)n1` belongs “inactive”.
Take `C=CCn1c(C2CC(=O)N(c3ccc(C)cc3)C2)nc2ccccc21` (stereo not drawn): the B-score result was “inactive”.
To `C[C@H](NC(=O)c1ccccc1Cl)C(=O)OCCOc1cccc(Cl)c1` belongs -6.72 (active); to `CC1CCN(C(=O)COC(=O)c2cc(S(=O)(=O)N3CCOCC3)ccc2Cl)CC1`, “inactive”; to `Cc1ccc(OCC(=O)NC(C)c2ccccc2)cc1C` (stereo not drawn), -1.87 (inactive).
To `Cc1nc2ccccc2c(-c2ccccc2)c1C(=O)c1ccccc1` belongs -9.15 (active); to `O=C(c1ccccc1)c1ccc(C(=O)N2CCN(c3ccccc3)CC2)cc1`, -0.65 (inactive); to `CCOC(=O)C1CCN(C(=O)COC(=O)C2CCN(S(=O)(=O)c3ccc4c(c3)OCCO4)CC2)CC1`, “inactive”.
The value for `CCCc1cc(=O)[nH]c2nnc(SCC(=O)Nc3nnc(SCC)s3)n12` was “inactive”; that for `CC(C)CC(NC(=O)C1CCCN1C(=O)[C@@H](C)NC(=O)OCc1ccccc1)C(=O)NCC(N)=O` (stereo partly drawn) (Cbz-[dA][ξP][ξL]G-NH2) was “inactive”.
`Cc1cc(OCCCCOc2ccc(C#N)cc2)ccc1[N+](=O)[O-]`: the B-score is -6.09 (active).
The value for `CCOc1ccc(C(=O)Nc2cc(Cl)ccc2-n2cncn2)cc1OC` was -0.08 (inactive); that for `Cc1csc(=O)n1CC(=O)OCC(=O)N(CC(C)C)c1c(N)n(Cc2ccccc2)c(=O)[nH]c1=O` was “inactive”.
Regarding `Cc1ccccc1C(=O)Nc1ccccc1NC(=O)c1ccccc1C`, the B-score result is “inactive”.
Consider `COc1ccc(Cl)cc1NS(=O)(=O)c1cccc(C(=O)NC2CCC(O)CC2)c1` (stereo not drawn), for which the B-score result was “inactive”.
On to `COC(=O)[C@H](C)[C@H]1C[C@]1(C)[C@H](NC(=O)OCc1ccccc1)c1ccccc1`, for which the B-score was -3.52 (inactive).
As for `COc1ccc(C(CNC(=O)c2cccc(S(=O)(=O)Nc3ccccc3Cl)c2)N2CCOCC2)cc1` (stereo not drawn), the B-score entry was “inactive”.
The value for `Cc1ccc(OCCNC(=O)CCNS(=O)(=O)c2ccc(Br)cc2)cc1` was “inactive”.
To `O=C1c2oc3ccccc3c(=O)c2C(c2cccc(O)c2)N1c1ccccn1` (stereo not drawn) belongs -0.06 (inactive); to `O=C(NC(Cc1ccccc1)C(=O)N1CCCC1C(=O)O)c1ccccc1` (stereo not drawn) (Bz-Phe-Pro-OH; configuration not given here), -0.06 (inactive).
The value for `c1ccc(-c2nc(NCc3ccco3)c3ccccc3n2)cc1` was -3.7 (inactive).
As to `CCN1CCN(CCNC(=O)c2ccc3c(c2)NC(=O)/C(=C\c2ccc(OC)c(OC)c2)S3)CC1`, the B-score was -0.06 (inactive).
The value for `CCc1ccc(-c2nn(-c3ccccc3)cc2CSC(=N)N)cc1` was -12.4 (active); that for `Cn1cccc1C(=O)NNC(=O)COc1ccc(Br)cc1` was -0.05 (inactive).
The value for `CCOC(=O)c1c(NC(=S)NC)sc2c1CCCC2` was “inactive”; that for `Cc1ccc(-c2nnc(C)c(N3CC(C)OC(C)C3)n2)cc1` (stereo not drawn) was -0.19 (inactive); that for `Cc1cc(Cl)c2oc(C(=O)N(C)C(C)c3ccccn3)c(C)c2c1` (stereo not drawn) was -5.81 (active).
Consider `CCCCCCCCCCCCN1C(=O)CSC1c1cccnc1` (stereo not drawn), for which the B-score was -6.52 (active).
To `COc1ccccc1CCC(=O)NNC(=O)c1ccncc1` belongs -1.15 (inactive); to `CCCOC1CCCN(C(=O)c2cc(COc3cncc(Cl)c3)on2)C1` (stereo not drawn), -8.22 (active); to `COc1cc(/C=C/C(=O)N2CCc3ccccc3C2)cc(OC)c1OC`, “inactive”.
The value for `Cn1nccc1C(=O)NC1CCCc2c1cnn2-c1ccccc1F` (stereo not drawn) was “inactive”.
To `O=C(NCC(c1ccco1)N1CCc2ccccc2C1)c1ccccc1Cl` (stereo not drawn) belongs -1.22 (inactive); to `O=C(Nc1cccc(F)c1)[C@@H]1CCCN1`, -0.48 (inactive); to `O=C1CC2(CCN(C(=O)COc3ccc(F)cc3)CC2)Oc2ccccc21`, “inactive”.
Consider `O=C(NC1CCCCC1)c1ccc(-c2ccc(Cl)cc2)o1`, for which the B-score was -3.97 (inactive).
The value for `O=C(COc1coc(CN2CCN(c3ccccc3F)CC2)cc1=O)N1CCc2ccccc21` was “inactive”; that for `c1ccc(-c2nnc(SCc3nc4ccccc4[nH]3)o2)cc1` was “inactive”; that for `C=CS(=O)c1sc(Cl)c(N2CCOCC2)c1[N+](=O)[O-]` (stereo not drawn) was -15.5 (active).
For `CC1CN(c2nc(Nc3ccccc3)nc(N)c2[N+](=O)[O-])CC(C)O1` (stereo not drawn), the B-score was -0.73 (inactive).
The value for `c1ccc2c(CSCc3nc4ccccc4[nH]3)cccc2c1` was -4.3 (inactive); that for `COc1ccc(Cc2nnc(SCC(=O)N(c3ccccc3)C(C)C)n(N)c2=O)cc1` was -2.15 (inactive); that for `CC(C)C(NC(=O)OCc1ccccc1)C(=O)OCC(=O)N1C(C)CCCC1C` (stereo not drawn) was -8.16 (active).
`CC(=O)Nc1cccc(OCC(=O)/C=C2\N(C)c3ccccc3C2(C)C)c1`: the B-score was -6.18 (active).
The value for `Cc1ccc2nnn(Cc3cccc(C(C)(C)C)c3O)c2c1` was -2.09 (inactive).
To `CC(=O)c1c(-c2ccccc2)c2ccccc2[nH]c1=O` belongs -0.37 (inactive); to `CCc1ccc(C(=O)NC(=S)Nc2ccccc2N2CCOCC2)cc1`, -5.43 (inactive); to `CC12CCC(=O)N1C(C(=O)Nc1ccc(F)c(F)c1F)CS2` (stereo not drawn), “inactive”.
The value for `O=C(CN1CCCCCC1)N1c2ccccc2Sc2ccc(C(F)(F)F)cc21` was -3.82 (inactive).
With `O=C(Nc1ccon1)c1sc2ccccc2c1Cl`, the B-score is -0.39 (inactive).
To `Nc1ccccc1SC(C[N+](=O)[O-])c1ccccc1` (stereo not drawn) belongs -7.63 (active); to `Cc1cccc(N2CCN(C(c3ccc(N(C)C)cc3)c3nnnn3C(C)(C)C)CC2)c1C` (stereo not drawn), -6.02 (active).
The value for `COc1cnn(-c2ccc([N+](=O)[O-])cc2)c(=O)c1Cl` was -0.13 (inactive).
As for `CCOc1ccc(/C=C/C(=O)N(CC)CC(=O)NCc2cccs2)cc1OC`, the B-score entry is “inactive”.
The value for `COc1ccc(/C(C)=N/NC(=O)CCC(=O)Nc2ccc(Cl)cc2Cl)c(OC)c1` was -2.5 (inactive).
To `O=C1c2cccc(OCC(=O)N3N=C(c4cccs4)CC3c3ccc(F)cc3)c2CCN1Cc1ccccc1` (stereo not drawn) belongs -5.75 (active).
On to `O=C(NC1CCCC1)C(c1ccco1)N(C(=O)c1csnn1)c1ccccc1` (stereo not drawn), for which the B-score result is “inactive”.
The value for `COc1ccc(-c2ccc3nnc(SCC(=O)Nc4ccc(NC(C)=O)cc4)n3n2)cc1` was -0.47 (inactive).
Regarding `CCC(O)C1CCN(Cc2cn(-c3ccc(OC)cc3)nc2-c2cccc(F)c2)CC1` (stereo not drawn), the B-score result is “inactive”.
The value for `CCOC(=O)CSc1nc2c(sc(=S)n2CCc2ccccc2)c(=O)n1Cc1ccco1` was -5.6 (active); that for `Cc1ccc(-c2nc3ccccc3[nH]2)cc1N` was -0.17 (inactive); that for `COC(=O)C1=C(C)N(c2ccc(Br)cc2)C(=O)/C1=C\c1ccco1` was -1.96 (inactive).
For the molecule `CCC1(c2ccccc2)NC(=O)N(CC(=O)c2ccc3c(c2)OCO3)C1=O` (stereo not drawn), the B-score result was “inactive”.
The value for `CCN(C(=O)CSc1nnnn1-c1ccccc1OC)C1CCS(=O)(=O)C1` (stereo not drawn) was -0.06 (inactive).
The value for `C=CCOc1ccc(/C=C/C(=O)OC(C)C(=O)Nc2ccc(NC(C)=O)cc2)cc1` (stereo not drawn) was “inactive”; that for `Cc1ccc(CSCC(=O)N(C)CC(=O)Nc2ccc(C)cc2)cc1` was “inactive”; that for `Cc1ccc(N2C(=O)C3C(c4ccccc4)(C2=O)C3(c2ccccc2)c2ccccc2)cc1` (stereo not drawn) was -9.48 (active).
To `Cc1cc(C)c(S(=O)(=O)N2CCCC2CNC(=O)c2ccc3c(c2)OCO3)c(C)c1` (stereo not drawn) belongs -3.59 (inactive); to `Cc1ccc(NC(=O)NC(=O)N(C2CCCCC2)S(=O)(=O)c2ccccc2)cc1`, -1.57 (inactive); to `CC(=O)O[C@H]1CC[C@@]2(C)[C@@H](CC[C@@H]3[C@@H]2CC[C@]2(C)[C@@H](C(C)(C)O)C[C@@H]32)C1`, “inactive”.
On to `Cc1ccc(N2CC(C(=O)N3CCC4(CC3)CC(=O)c3ccccc3O4)CC2=O)cc1C` (stereo not drawn), for which the B-score entry is “inactive”.
The value for `COc1ccccc1C(=O)NC(CCSC)C(=O)NNC(=O)c1ccccc1C` (stereo not drawn) was “inactive”.
To `CCOC(=O)CSc1nc2c(c(=O)n(C)c(=O)n2C)n1Cc1ccccc1F` belongs “inactive”.
The value for `CC(NC(=S)NNS(=O)(=O)c1ccc(C(C)(C)C)cc1)c1ccccc1` (stereo not drawn) was -10.4 (active); that for `Cc1cc(CNC(=O)c2cccc([N+](=O)[O-])c2)c2ccccc2n1` was “inactive”.
In the case of `CCc1ccc(OCC(=O)NCC(c2ccc(Cl)cc2)N2CCCCC2)cc1` (stereo not drawn), the B-score is -5.91 (active).
On to `Cc1cc(C)n2nc(C(=O)OC(C)C(=O)c3cc(C)c(C)cc3C)nc2n1` (stereo not drawn), for which the B-score entry is “inactive”.
To `Nc1c(-c2ccccc2)nnn1Cc1ccccc1` belongs “inactive”.
As to `CC(OC(=O)CCCOc1ccccc1)C(=O)Nc1ccc(Cl)cn1` (stereo not drawn), the B-score result was “inactive”.
To `COc1ccccc1-c1nc(SC)n[nH]1` belongs -0.1 (inactive); to `CCCc1nc(SCC(=O)Nc2ccc(S(=O)(=O)N(C)C)cc2)c2ccccc2n1`, “inactive”.
Regarding `Cc1ccc2c(c1)N(C(=O)CCC(=O)N1CCc3ccccc3C1)CCO2`, the B-score is -5.74 (active).
The value for `COc1ccccc1CNC(=O)COn1nnc2ccc(S(=O)(=O)N3CCOCC3)cc21` was “inactive”.
